22 compounds from PubChem BioAssay AID488899 (Broad Institute, 2010) can be followed below.

Among all 330,000 compounds or so, about 2,800 (0.85%) were called active. This is one part of a sample in which actives are shown more often than they occur.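 How the source made its calls: active means mean inhibition across replicates of 60% or more, whatever share of single replicates reaches that level; inconclusive means some that reach 60%, reason not given; inactive means mean inhibition across replicates below 60%.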

This test is described as follows: inhibitors of MITF-dependent TRPM1 promoter reporter, primary screen, cell-based, SK-MEL-5, single point, luciferase (AID 488899). The settings on record: SK-MEL-5 TRPM1 promoter luciferase, 24 h; at 12.5 µM; active compounds read high.
With `COc1ccc(C2NCCCC2c2ccccc2)cc1` (configuration not stated), the inhibition was 14.7% (inactive). In the case of `CCN1C(=O)N[C@@H](c2ccccc2)C(C(=O)OC)=C1C` it was -9.9% (inactive). Take `Nc1c(Cl)cc(S(N)(=O)=O)cc1S(N)(=O)=O`: the inhibition is -2.87% (inactive). Then `COc1ccc(OCCNS(=O)(=O)Cc2ccccc2)cc1`, with 0.0862% (inactive); and `O=C(NN=Cc1ccc([N+](=O)[O-])cc1)C1CC1`, with -20.4% (inactive); and `Cc1ccccc1N1CCN(C(=O)c2cccnc2)CC1`, with 2.88% (inactive). Then `Cc1nc(-c2nnc(SCC(=O)Nc3cc(C(F)(F)F)cc(C(F)(F)F)c3)n2C)cs1`, with 6.42% (inactive); and `COc1ccc(Nc2ncnc3ccc(Br)cc23)c(OC)c1`, with 67.9% (active); and `O=C(CSc1n[nH]c(-c2cccs2)n1)N1CCCCC1`, with -12.1% (inactive).

As to `Nc1ccccc1SC(C[N+](=O)[O-])c1ccccc1` (configuration not stated), the inhibition was 75.5% (active). In the case of `C#CCOCCOCCOCCNc1nc(N2CCN(C(=O)CCCCCCCCCCNC(=O)[C@H](CCCCN)n3cc(C)nn3)CC2)nc(N2CCN(C(=O)CCCCCCCCCCNC(=O)[C@H](CO)n3cc(CCCSC)nn3)CC2)n1` it was 47.5% (inactive); in that of `CN(C)CCn1c2c(c(SCC(=O)Nc3ccccc3C(F)(F)F)nc1=O)CCCC2`, 1.54% (inactive). Then `CCOC(=O)c1ccccc1NC(=O)CSc1nc2c(sc(=S)n2CC)c(=O)[nH]1`, with -3.35% (inactive); and `O=S1(=O)CCC(NC(=S)SCc2ccccc2Br)C1` (configuration not stated), with 75.3% (active). `COc1ccc(S(=O)(=O)N2CCCC2CNC(=O)C(=O)NC2CC2)cc1` (configuration not stated): the inhibition is -5.39% (inactive).

Regarding `CC(=O)Oc1c(C(=O)c2nnc(C)o2)c(=O)n(Cc2ccccc2)c2ccccc12`, the inhibition is 66% (active). Then `Cc1ccc(C(=O)/C=C/c2c(C)nn(-c3ccccc3)c2Cl)cc1`, with -34.6% (inactive); and `Cc1cc(=O)oc2cc(OCC(=O)N3CCN(c4ccc(F)cc4)CC3)c(Cl)cc12`, with -0.292% (inactive).

Consider `O=S(=O)(NCCNS(=O)(=O)c1ccccc1)c1ccccc1`, for which the inhibition was 11.2% (inactive). As for `CC(C)(C)OC(=O)NC(Cc1ccccc1)C(=O)NC(CSC1CCCCO1)C(=O)NN` (configuration not stated), the inhibition is -5.98% (inactive). In the case of `COc1ccc(/C=C/C2=CC(C)(C)NC(=S)N2)c(OC)c1`, the inhibition is 10.5% (inactive). On to `COc1cccc2sc(N(CCCN(C)C)C(=O)CCS(=O)(=O)c3ccccc3)nc12`, for which the inhibition was 31.1% (inactive).

What is called inhibition is the change of the read-out against control, counted positive when it falls.
